From PubChem BioAssay
Hits are enriched below; roughly 3.2% of the tested compounds scored in any of these assays.
Y pestis TopoI: inhibitors of Yersinia pestis topoisomerase I; activity, % at 10 µM; Y. pestis Topo-I cleavage product accumulation, plate reader; hit rate 0.064% among 360,000; in the data active means activity above about 50%, passing the limit was not always enough
TcdB GH inh: blocks C. difficile toxin B glycohydrolase activity; inhibition, % at 9.99 µM; hit rate 0.24% among 350,000; AID 652162; TcdB glycohydrolase enzymatic assay, plate reader; in the data active means inhibition above about 10%
Mtb FBA inh: inhibitors of M. tuberculosis fructose-bisphosphate aldolase | purified M. tuberculosis FBA, fluorescence read-out | inhibition, % at 1 µM | hit rate 2.3% among 360,000
GDH-TPI counter-1: counter-screen for M. tuberculosis FBA inhibitors: GDH-TPI coupled enzymes. inhibition, % at 4.8 µM. GDH-TPI coupled enzyme counterscreen, NADH absorbance. hit rate 1.2% among 360,000. AID 588335; in the data active means inhibition above about 30%
PrPC surface inh: inhibitors of human cell surface prion protein PrPC; P04156; TR-FRET read-out; inhibition, % at 13.8 µM; hit rate 0.43% among 370,000; AID 720596; in the data active means inhibition above about 24%
Mtb FBA confirm: Mtb FBA inhibition, confirmed | shares compounds with Mtb FBA inh | purified M. tuberculosis FBA, fluorescence read-out | inhibition, % at 1 µM | hit rate 78% among 5,600 | AID 651616
GDH-TPI counter-2: counter-screen for M. tuberculosis FBA inhibitors: GDH-TPI coupled enzyme inhibition; shares compounds with Mtb FBA inh; GDH-TPI coupled enzyme counterscreen, fluorescence; inhibition, % at 1 µM; hit rate 81% among 5,600; in the data active means inhibition above about 10%
GDH-TPI dose: GDH-TPI dose response counter-screen for Mtb FBA; GDH-TPI coupled enzyme assay, fluorescence, artifact counterscreen; hit rate 79% among 170; AID 652145; IC50, µM; shares compounds with Mtb FBA inh; call rule not given here
Numbers stand for hits; . = inactive; ? = inconclusive; / = no result given; + = active, no number. Unless noted, no stated cut-off is given here; in the data, active means inhibition above about 27%; inactive means the rest.

SMILES	Y pestis TopoI	TcdB GH inh	Mtb FBA inh	GDH-TPI counter-1	PrPC surface inh	Mtb FBA confirm	GDH-TPI counter-2	others
O=C(CS(=O)(=O)c1ccccc1)Nc1nc(-c2ccc(F)cc2)cs1	.	.	.	.	.	/	/
CCC(=O)N[C@H]1C=C[C@H](CC(=O)NCc2cc(F)cc(F)c2)O[C@@H]1CO	/	.	/	/	/	/	/
CCNS(=O)(=O)c1ccc2c3c(cccc13)C(=O)N2	.	/	65	.	.	53	38
CN(C)CCN(Cc1cc2cc3c(cc2[nH]c1=O)OCO3)C(=S)NCC1CCCO1 (stereo unspecified)	.	.	50	.	.	.	.
CC1(C)CC(=O)C=C(c2ccc(Oc3ccccc3)cc2)C1	?	.	.	.	.	/	/
O=C(O)CC1S/C(=N\N=C/c2ccccc2)N(c2ccc(O)cc2)C1=O (stereo unspecified)	.	.	.	.	.	/	/
C[C@@H]1CN([C@@H](C)CO)C(=O)c2cccc(NS(=O)(=O)c3cn(C)cn3)c2O[C@H]1CN(C)Cc1ccccc1	/	.	/	/	/	/	/
CS(=O)(=O)N1CCN(C2Cc3ccccc3C2)CC1	.	.	.	.	.	/	/
CCOC(=O)c1sc(C)c2c1NC1(CCCCC1)NC2=O	.	.	32	.	.	110	104
COc1ccc(/C=C/C(=O)OCC(=O)N2CCCCCC2)cc1OC	.	.	.	.	.	/	/
COc1ccc(S(=O)(=O)Oc2cccc(/C=N/N=C3/NC(=O)C(CC(=O)O)S3)c2)cc1 (stereo unspecified)	.	.	.	.	.	/	/
CNc1ccccc1C(=O)OC(C)C(=O)Nc1ccc(S(=O)(=O)N2CCCC2)cc1 (stereo unspecified)	.	.	39	.	.	.	.
CC(C)(C)c1ccc(C(=O)NCc2cccnc2)cc1	.	/	.	.	.	/	/
CC(C)CC#Cc1ccc2c(c1)O[C@H](CN(C)C(=O)CN(C)C)[C@H](C)CN([C@@H](C)CO)S2(=O)=O	/	.	/	/	/	/	/
COc1ccc(C(=O)NCCCNc2nc3cc(C)cc(C)c3cc2C#N)cc1	.	.	37	.	.	.	.
C[C@H]1CN([C@@H](C)CO)C(=O)c2ccccc2-c2ccccc2CO[C@@H]1CN(C)S(=O)(=O)c1ccc(C#N)cc1	/	.	/	/	/	/	/
Fc1ccc(NC(=S)Nc2cccc3ccccc23)cc1	.	.	.	.	.	/	/
O=C(NCCCN1CCOCC1)c1cc(-c2ccco2)nc2ccccc12	.	.	89.2	.	.	114.9	75.2
Cc1cc(OC(C)C(=O)NCc2ccncc2)c2c(C)c(C)c(=O)oc2c1 (stereo unspecified)	.	.	103	.	.	57	49
Cc1c(C)c2ccc(OCC(=O)Nc3cccnc3)c(C)c2oc1=O	.	.	60	.	.	.	.
COc1ccccc1CCC(=O)Nc1ccc2c(c1)CN(Cc1ccc(C)o1)CC2	.	.	.	.	.	/	/
Cc1ccc(NC(=O)CC(C)S(=O)(=O)c2ccc3c(c2)NC(=O)CO3)c(Cl)c1 (stereo unspecified)	.	.	71	.	.	+	+
COC(=O)Nc1nnc(-c2ccncc2)s1	.	/	107.8	.	.	58.8	56.4
O=C(NCCCN1CCOCC1)c1cc(-c2ccc(Cl)s2)nc2ccccc12	.	.	63.8	.	.	172.2	145.2
CC1CCN(C(=O)CSc2nc3ccccc3s2)CC1	.	/	.	.	.	/	/
SMILES	Y pestis TopoI	TcdB GH inh	Mtb FBA inh	GDH-TPI counter-1	PrPC surface inh	Mtb FBA confirm	GDH-TPI counter-2	others
CC(NC(=O)c1ccccc1NS(C)(=O)=O)c1ccccc1 (stereo unspecified)	.	/	42	.	.	133	106
COc1ccc(C2Nc3ccccc3C(=O)N2c2ccccc2)cc1COc1ccccn1 (stereo unspecified)	.	.	90.4	.	.	89.7	75.1
O=C(Nc1ccccc1F)N1CC(=O)N2[C@@H](CO)[C@H](c3ccc(C#CC4CC4)cc3)[C@@H]2C1	/	.	/	/	/	/	/
CNc1cccc(-c2cccc(O)c2)n1	.	.	.	.	.	/	/
O=C(COC(=O)c1cccc2ccccc12)NCC1CCCO1 (stereo unspecified)	.	.	36	.	.	137	120
C[C@@H]1CN([C@@H](C)CO)C(=O)c2cc(C#CC3(O)CCCC3)cnc2O[C@@H]1CN(C)Cc1ccccn1	/	.	/	/	/	/	/
COC(=O)c1cc(OC)nc2c1c(=O)n(C)c(=O)n2C	.	/	110.3	.	.	/	+
O=C(OCc1cc(=O)oc2cc(O)ccc12)c1cc(S(=O)(=O)N2CCOCC2)ccc1F	.	.	41	.	.	.	.
COc1ccc(NC(=O)Nc2ccc3c(c2)CC(=O)N([C@@H](C)CO)C[C@H](C)[C@@H](CN(C)Cc2ccccc2)O3)cc1	/	.	/	/	/	/	/
Cc1coc2c1c(C)cc1oc(=O)c(CC(=O)N[C@@H](C)C(=O)O)c(C)c12	.	.	37.6	.	.	+	+
COc1ccc2cc(C(N)=O)c(=Nc3ccccc3)oc2c1	.	.	36	.	.	.	.	GDH-TPI dose=.
CCS(=O)(=O)N1CC2(CN(C(=O)Nc3c(C)noc3C)[C@H](CO)c3[nH]c4cc(OC)ccc4c32)C1	/	.	/	/	/	/	/
COc1c2ccoc2nc2c(OC)cccc12	.	.	55	.	.	113	97
NC(=O)c1ccc(NC(=O)c2ccc(CN3CCOCC3)cc2)cc1	.	/	.	.	.	/	/
Cc1cc(=O)n2[nH]cc(C(=O)O)c2n1	.	.	38	.	.	178	146
COc1cc2c(cc1OC)CN(CC(=O)Nc1ccccc1C#N)CC2	.	/	64.7	.	.	155.8	175.6
COc1ccc(S(=O)(=O)Cc2ccc(C(=O)NCCCN3CCc4ccccc4C3)o2)cc1	.	.	.	.	.	/	/
COc1ccc(C2=NN(C(=S)Nc3ccccc3)C(c3ccccc3)C2)cc1 (stereo unspecified)	.	/	.	.	.	/	/
CSc1ccc(/C=C/C(=O)OCC(=O)NC2CCS(=O)(=O)C2)cc1 (stereo unspecified)	.	.	64	35	.	37	24
O=C(C[C@H]1C=C[C@H](NC(=O)Cc2cccnc2)[C@@H](CO)O1)Nc1ccccc1	/	.	/	/	/	/	/
O=C(COc1ccc([N+](=O)[O-])cc1)Nc1nc(-c2ccccn2)cs1	.	.	28	.	.	+	+
CCc1cc(C(=O)COc2ccc(F)cc2)c(O)cc1O	.	.	.	.	.	/	/
O=C(C[C@@H]1CC[C@H](NC(=O)C2CCC2)[C@@H](CO)O1)NC1CCC1	/	.	/	/	/	/	/
Cc1cc(=O)oc2cc(OCC(=O)Nc3ccc(S(=O)(=O)N(C)C)cc3)ccc12	.	.	29	.	.	101	64
CCOC(=O)N1CCN(C(=O)c2cc(-c3ccc(OCC)cc3)nc3ccccc23)CC1	.	/	77	.	.	103	71
